The values below come from PubChem BioAssay (NCI).

Molecules are shown by their SMILES. The panel holds about 83,000 compounds, 20% with a hit somewhere; the sample as a whole holds those more often.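 Negative percent growth values reflect cell death: -40 means 40% of the cells present at the start died, and -100 means all died.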 Unmarked numbers belong to inactive results. Calls of active or inactive are those of the source. Rule for the calls: active = growth percent below 10; inactive = the rest.

Test systems include DU-145 prostate; K-562 leukemia; MALME-3M melanoma; MDA-MB-231 breast; RXF 393 renal; SF-268 CNS; SF-295 CNS; SF-539 CNS; UACC-257 melanoma; M14 melanoma; HCT-15 colon; HT29 colon; SNB-75 CNS; SNB-19 CNS; U251 CNS; PC-3 prostate; SK-MEL-5 melanoma; UACC-62 melanoma; LOX IMVI melanoma; SK-MEL-28 melanoma.
Holding throughout (experiment): NCI-60 one-dose screen, 48 h (100 = growth as untreated, 0 = no growth, -100 = all killed)
Common to all, as to conditions: 10 µM unless noted

Consider `CC(=O)c1nc(Nc2ccc(C)cc2)sc1C`, for which the growth is 102% in the assay with DU-145 prostate; 97.6% in the assay on K-562 leukemia; 113% with MALME-3M melanoma; 91.3% in the assay on MDA-MB-231 breast; 96.2% in the assay with RXF 393 renal; 91% in the assay on SF-268 CNS. Further, the growth is 104% in the assay with SF-295 CNS; 101% in the assay on SF-539 CNS; 92.1% in the assay with UACC-257 melanoma; 97.1% in the assay with M14 melanoma; 94.1% in the assay with HCT-15 colon; 105% in the assay on HT29 colon. Further, the growth is 75% in the assay with SNB-75 CNS; 93.1% in the assay on SNB-19 CNS; 95.8% in the assay with U251 CNS; 93.1% with PC-3 prostate; 98.6% in the assay with SK-MEL-5 melanoma; 98.6% in the assay on UACC-62 melanoma. Besides, the growth is 100% in the assay with LOX IMVI melanoma and 95.2% with SK-MEL-28 melanoma.

For the compound `CCCCCCCCCCCCCCCCCCOc1ccccc1CC(=O)OCCC[N+](C)(C)C`, the growth in the assay on DU-145 prostate was 60.5%; in the assay with K-562 leukemia it was 37.4%; in the assay with MALME-3M melanoma, 52.7%; with MDA-MB-231 breast, 45.9%; in the assay on RXF 393 renal it was -18.2% (active); in the assay with SF-268 CNS, 53.2%. Moreover, the growth with SF-295 CNS was 75.4%; with SF-539 CNS it was 52.1%; in the assay on UACC-257 melanoma, 84.7%; in the assay on M14 melanoma, 46.3%; in the assay with HCT-15 colon, 78.7%; in the assay on HT29 colon, 40%. For the same compound, the growth in the assay with SNB-75 CNS is 40.6%; in the assay with SNB-19 CNS it was 34.2%; with U251 CNS, 24.2%; with PC-3 prostate, 36.8%; in the assay with SK-MEL-5 melanoma, 43.2%; in the assay with UACC-62 melanoma, 54.2%. Besides, the growth with LOX IMVI melanoma was 36.4%; in the assay on SK-MEL-28 melanoma it was 66.8%.

For the compound `N#Cc1c(N2CCNCC2)nc2sc3cc(Cl)c(Cl)cc3n2c1=N`, the growth is 122% in the assay with DU-145 prostate; 77.4% with K-562 leukemia; 119% with MALME-3M melanoma; 84.1% in the assay on MDA-MB-231 breast; 19.1% in the assay with RXF 393 renal; 117% in the assay with SF-268 CNS. The growth with SF-295 CNS is 113%; in the assay with SF-539 CNS it was 86.1%; in the assay with UACC-257 melanoma, 124%; with M14 melanoma, 106%; in the assay on HCT-15 colon it was 122%; in the assay on HT29 colon, 98.7%. In addition, the growth with SNB-75 CNS is 62.2%; with SNB-19 CNS it was 98.5%; in the assay with U251 CNS it was 107%; in the assay with PC-3 prostate, 94.2%; in the assay with SK-MEL-5 melanoma it was 89.9%; in the assay on UACC-62 melanoma, 82.6%. In addition, the growth is 93.5% with LOX IMVI melanoma and 120% in the assay with SK-MEL-28 melanoma.

With `COc1ccc(/C=c2\nc3n(-c4ccccc4)c4nc5c6c(sc5c(=N)n4n-3c2=O)CCCC6)cc1`, the growth was 104% with DU-145 prostate; 67.2% in the assay with K-562 leukemia; 97.4% with MALME-3M melanoma; 59.9% in the assay with MDA-MB-231 breast; 98.4% in the assay on RXF 393 renal; 88.8% in the assay with SF-268 CNS. In addition, the growth was 98.4% in the assay with SF-295 CNS; 94.9% in the assay on SF-539 CNS; 106% with UACC-257 melanoma; 96.7% in the assay with M14 melanoma; 40.7% in the assay on HCT-15 colon; 109% with HT29 colon. Besides, the growth was 42.9% in the assay with SNB-75 CNS; 84.9% in the assay with SNB-19 CNS; 87.5% in the assay with U251 CNS; 63.5% in the assay on PC-3 prostate; 70.8% in the assay with SK-MEL-5 melanoma; 74.1% with UACC-62 melanoma. Further, the growth is 91.2% with LOX IMVI melanoma and 102% in the assay with SK-MEL-28 melanoma.

`COc1ccc(-c2cc(-c3cc(OC)ccc3OC)nc(SCC(=O)c3ccccc3)c2C#N)cc1`: the growth in the assay with DU-145 prostate was 106%; in the assay with K-562 leukemia it was 105%; with MALME-3M melanoma, 88.9%; in the assay with MDA-MB-231 breast it was 94.4%; in the assay with RXF 393 renal it was 97.2%; with SF-268 CNS it was 99%. The growth is 104% in the assay on SF-295 CNS; 94.8% in the assay on SF-539 CNS; 101% in the assay on UACC-257 melanoma; 98.1% with M14 melanoma; 109% in the assay with HCT-15 colon; 95% with HT29 colon. Also, the growth in the assay on SNB-75 CNS is 68%; in the assay with SNB-19 CNS, 107%; with U251 CNS it was 90.4%; in the assay on PC-3 prostate it was 88.3%; in the assay with SK-MEL-5 melanoma, 98.8%; in the assay on UACC-62 melanoma, 78.4%. In addition, the growth was 92.1% with LOX IMVI melanoma and 103% in the assay on SK-MEL-28 melanoma.

`CCN1CCN(c2nc(C)cc(NCc3cc(Nc4ccnc5cc(Cl)ccc45)ccc3F)n2)CC1`: the growth was 38% in the assay with DU-145 prostate; -38.3% (active) with K-562 leukemia; -69% (active) in the assay on MALME-3M melanoma; -31.1% (active) in the assay with MDA-MB-231 breast; -10.8% (active) in the assay on RXF 393 renal; 16.6% in the assay on SF-268 CNS. Further, the growth was -55% (active) in the assay with SF-295 CNS; -81% (active) with SF-539 CNS; -57.7% (active) in the assay on UACC-257 melanoma; -83.7% (active) in the assay on M14 melanoma; -24.2% (active) in the assay with HCT-15 colon; -12.6% (active) in the assay with HT29 colon. Moreover, the growth is -34.7% (active) in the assay with SNB-75 CNS; 34.7% with SNB-19 CNS; -27.2% (active) in the assay on U251 CNS; 19.5% in the assay on PC-3 prostate; -96.4% (active) with SK-MEL-5 melanoma; -49.8% (active) in the assay on UACC-62 melanoma. Besides, the results for the growth in the assay on LOX IMVI melanoma and in the assay on SK-MEL-28 melanoma were -81.5% (active) and -80.3% (active), respectively.

As for `COc1ccc(NC(=O)CSc2nc(C)c(C(C)=O)n2-c2ccc([N+](=O)[O-])cc2)cc1`, the growth was 113% in the assay on DU-145 prostate; 96.6% in the assay with K-562 leukemia; 91.3% in the assay with MALME-3M melanoma; 80.3% in the assay with MDA-MB-231 breast; 84.9% in the assay with RXF 393 renal; 108% with SF-268 CNS. The growth with SF-295 CNS is 89%; with SF-539 CNS it was 102%; in the assay with UACC-257 melanoma it was 98.4%; with M14 melanoma, 94.9%; with HCT-15 colon, 85.7%; in the assay on HT29 colon, 90.8%. For the same compound, the growth with SNB-75 CNS was 90%; with SNB-19 CNS it was 85.9%; in the assay on U251 CNS, 93.8%; in the assay with PC-3 prostate, 85.3%; with SK-MEL-5 melanoma it was 91.5%; in the assay with UACC-62 melanoma, 73.1%. The growth in the assay with LOX IMVI melanoma is 89.7%; in the assay on SK-MEL-28 melanoma, 89.8%.
